Records with an inconclusive call do not appear. A call without a number means that no potency is given here. Values without a mark were called inactive. Activity calls are given as the source filed them. Unless noted, the call rests on the fitted dose curve; in most records, active means well fitted curve in the direction sought with a large enough effect in the repeat runs; inconclusive means weak or mixed curves; inactive means no such curve, though single readings can be large; an effect the other way counts as inactive or inconclusive.
Columns and labels:
[1] = qHTS assay to identify small molecule agonists of the NFkB signaling pathway - cell viability counter screen (AID 1159515; calls by dose curve; further: series mostly up to about 61 µM; nearly all actives have a fitted effect of over 55% in size)
Summary of the method: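 Parallel cytotoxicity counter screen in ME-180 cells carrying an NFkB-response-element beta-lactamase reporter, 2,000 cells/well. Compound exposure lasted 5 hr at 37 C, 5% CO2. Cell viability was quantified by CellTiter-Glo luminescence.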

[2] = qHTS assay to identify small molecule agonists of the endoplasmic reticulum stress response signaling pathway (AID 1159516; active means well fitted activation curve with a large enough effect in the signal ratio in the repeat runs, not every such curve was filed as active; the % refers to the signal ratio)
Summary of the method: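 Using a HeLa line with an ESRE-driven beta-lactamase gene, agonist activity was measured by FRET substrate fluorescence (460 and 530 nm emission) after cells were treated with compounds for 5 hr at 37 C and 5% CO2.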

[3] = qHTS assay to identify small molecule agonists of the endoplasmic reticulum stress response signaling pathway - cell viability counter screen (AID 1159517; calls by dose curve;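 further: HeLa cells carrying an ER stress response element beta-lactamase reporter; series mostly up to about 61 µM; nearly all actives have a fitted effect of over 50% in size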)
Summary of the method: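 ESRE-bla HeLa cells (1,500/well) were plated overnight at 37 C and exposed to compounds for 5 hr. After the 2 hr beta-lactamase substrate read, CellTiter-Glo went into the same wells, and luminescence was read after 30 min at room temperature.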

[4] = qHTS assay to identify small molecule antagonists of the retinoid-related orphan receptor gamma (ROR-gamma) signaling pathway - cell viability counter screen (AID 1159520); further: nearly all actives have a fitted effect of over 50% in size
Summary of the method: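 Cytotoxicity was read from cellular ATP (CellTiter-Glo luminescence) after 16 hr at 37 C with 1 uM doxycycline induction. The inducer was added 2 hr after compound transfer to Tet-on ROR gamma CHO cells.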

[5] = molecular target: Nuclear receptor ROR-gamma (Homo sapiens) (UniProt P51449); assay: qHTS assay to identify small molecule antagonists of the retinoid-related orphan receptor gamma (ROR-gamma) signaling pathway (AID 1159521;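 further: CHO cells with doxycycline inducible ROR-gamma driving an RORE luciferase reporter; top concentration of the series differs between compounds; nearly all actives have a fitted effect of over 50% in size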)
Summary of the method: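 Decreased RORE-driven luciferase luminescence indicates antagonism. Tet-on RORγ CHO cells received compound, then 1 uM final doxycycline 2 h later; signal read after 16 h incubation.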

[6] = qHTS assay to identify small molecule agonists of the AP-1 signaling pathway - cell viability counter screen (AID 1159525; calls by dose curve; further: nearly all actives have a fitted effect of over 55% in size)
Summary of the method: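 Intracellular ATP by Cell Titer Glo luminescence (30 min, RT) in the same ME-180 AP-1-bla wells after the 5 h compound exposure at 37 °C. Normalised to tetra n-octyl ammonium bromide and DMSO controls.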

[7] = qHTS assay to identify small molecule agonists of the AP-1 signaling pathway (AID 1159526; calls by dose curve)
[8] = molecular target: Retinoic acid receptor RXR-alpha (Homo sapiens) (UniProt P19793); assay: qHTS assay to identify small molecule agonists of the RXR signaling pathway (AID 1159527; calls by dose curve; further: nearly all actives have a fitted effect of over 35% in size)
Sequence of Retinoic acid receptor RXR-alpha (Homo sapiens) (P19793 whole entry, looked up): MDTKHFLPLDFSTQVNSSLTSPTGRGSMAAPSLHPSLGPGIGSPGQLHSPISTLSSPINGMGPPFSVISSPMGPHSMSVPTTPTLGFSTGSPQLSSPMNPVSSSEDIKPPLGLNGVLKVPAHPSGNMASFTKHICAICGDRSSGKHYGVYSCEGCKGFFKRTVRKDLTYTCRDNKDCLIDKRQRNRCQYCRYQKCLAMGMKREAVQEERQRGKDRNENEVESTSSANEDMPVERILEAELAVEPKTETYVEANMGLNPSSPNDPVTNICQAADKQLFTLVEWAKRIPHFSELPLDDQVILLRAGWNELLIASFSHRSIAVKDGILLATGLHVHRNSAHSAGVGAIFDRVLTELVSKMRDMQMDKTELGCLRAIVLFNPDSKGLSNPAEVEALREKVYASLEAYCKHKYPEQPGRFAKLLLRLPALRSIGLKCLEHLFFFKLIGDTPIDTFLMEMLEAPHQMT
Summary of the method: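 16 hr incubation of compound-treated RXR-alpha-UAS-bla HEK 293T cells (2% charcoal-stripped FBS, 37 C) preceded a 2 hr room-temperature LiveBLAzer FRET substrate step and blue/green fluorescence measurement.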

[9] = qHTS assay to identify small molecule agonists of the RXR signaling pathway - cell viability counter screen (AID 1159529);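 further: HEK 293T cells carrying an RXR-alpha UAS beta-lactamase reporter; series mostly up to about 77 µM; nearly all actives have a fitted effect of over 50% in size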
Summary of the method: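 In this parallel viability measure, GeneBLAzer RXR-alpha HEK 293T cells (2% charcoal-stripped FBS) were given a 5 hr preincubation, treated with compounds 16 hr at 37 C, and read by CellTiter-Glo luminescence.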

[10] = qHTS assay to identify small molecule antagonists of the retinoid acid receptor (RAR) signaling pathway - cell viability counter screen (AID 1159551); further: nearly all actives have a fitted effect of over 35% in size
Summary of the method: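 ATP-based viability, C3RL4 cells, 6 h at 37 C with 1 uM final retinol co-added after compound; luminescence read 30 min post CellTiter-Glo, RT.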

[11] = qHTS assay to identify small molecule antagonists of the retinoic acid receptor (RAR) signaling pathway (AID 1159552; further: nearly all actives have a fitted effect of over 50% in size)
Summary of the method: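 C3RL4 RARE-luc cells, overnight plating; retinol 1 uM final added right after compound; 6 hr 37 C; luciferase read at 30 min RT.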

[12] = qHTS assay to identify small molecule agonists of the retinoic acid receptor (RAR) signaling pathway (AID 1159553); further: potency means the concentration at half of the fitted maximal effect
Summary of the method: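 Quantitative high-throughput format: the Tox21 10K library was tested on C3RL4 RARE-luciferase cells for 6 hr at 37 C and 5% CO2, with luminescence measured after a 30 min room-temperature reagent step.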

[13] = qHTS assay to identify small molecule antagonists of the estrogen related receptor (ERR) signaling pathway from Tox21 library - cell viability counter screen (AID 1224834); further: nearly all actives have a fitted effect of over 30% in size
Summary of the method: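 Compounds in DMSO were pinned onto ERR cells that had been incubated for 6 h, and the plates were held at 37 C for 17.5 h. CellTiter-Fluor reagent was then added and fluorescence was measured after 30 min.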

[14] = molecular target: Luciferin 4-monooxygenase (Photinus pyralis) (UniProt P08659); assay: qHTS assay to identify small molecule inhibitors of firefly luciferase (AID 1224835); further: nearly all actives have a fitted effect of over 25% in size; further: potency means the concentration at half of the fitted maximal effect
Sequence of Luciferin 4-monooxygenase (Photinus pyralis) (P08659 whole entry, looked up): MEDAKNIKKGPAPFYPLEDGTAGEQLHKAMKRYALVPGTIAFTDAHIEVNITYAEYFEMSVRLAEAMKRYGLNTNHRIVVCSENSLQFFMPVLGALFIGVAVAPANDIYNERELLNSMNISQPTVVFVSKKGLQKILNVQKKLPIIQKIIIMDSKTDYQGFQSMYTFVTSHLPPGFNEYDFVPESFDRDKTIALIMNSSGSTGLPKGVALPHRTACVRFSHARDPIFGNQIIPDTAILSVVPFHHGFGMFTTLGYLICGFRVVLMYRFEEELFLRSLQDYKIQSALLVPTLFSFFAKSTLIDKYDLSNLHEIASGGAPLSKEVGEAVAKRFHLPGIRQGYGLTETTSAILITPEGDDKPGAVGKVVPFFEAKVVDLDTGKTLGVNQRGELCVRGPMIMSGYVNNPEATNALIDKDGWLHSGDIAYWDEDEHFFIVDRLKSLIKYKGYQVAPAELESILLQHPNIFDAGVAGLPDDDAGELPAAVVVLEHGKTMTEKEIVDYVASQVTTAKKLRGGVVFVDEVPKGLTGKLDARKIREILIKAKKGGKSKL
Summary of the method: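 Inhibition of purified Photinus luciferase is measured by luminescence. Substrate levels (D-luciferin, ATP) sit at their KM values. Each compound is tested in a concentration series.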

[15] = qHTS assay to identify small molecule agonists of the constitutive androstane receptor (CAR) signaling pathway - cell viability counter screen (AID 1224836); further: series mostly up to about 92 µM; nearly all actives have a fitted effect of over 45% in size
Summary of the method: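 Using CellTiter-Fluor, viability of HepG2 cells harbouring hCAR and CYP2B6-2.2kb was measured following 23 h incubation with a 15-concentration compound series plus PK11195 (0.75 uM final).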

[16] = qHTS assay to identify small molecule antagonists of the constitutive androstane receptor (CAR) signaling pathway - cell viability counter screen (AID 1224837); further: series mostly up to about 92 µM; nearly all actives have a fitted effect of over 45% in size
Summary of the method: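 Cells are seeded, rested 4 hr at 37 C/5% CO2, dosed with compound (15-point series) and 50 nM CITCO, incubated a further 23 hr, and then CellTiter-Fluor reagent is added before fluorescence is read. The line is HepG2 with stable hCAR and CYP2B6-2.2kb.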

[17] = qHTS assay to identify small molecule antagonists of the estrogen related receptor signaling pathway with the pleiotropic PPARgamma coactivator (PGC) from Tox21 10K library - cell viability counter screen (AID 1224840; active means well fitted cell-killing curve with a large enough effect in the repeat runs, not every such curve was filed as active; further: nearly all actives have a fitted effect of over 40% in size)
Summary of the method: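 Cell viability is measured by CellTiter-Fluor fluorescence in PGC/ERR cells that receive compounds after a 6-hour attachment period and are then incubated 17.5 hours at 37 C.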

[18] = qHTS assay to identify small molecule antagonists of the vitamin D receptor (VDR) signaling pathway - cell viability counter screen (AID 743225); further: nearly all actives have a fitted effect of over 50% in size
Summary of the method: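 Parallel cytotoxicity test: VDR-UAS-bla HEK 293T, 3 nM (final) 1-alpha,25-dihydroxyvitamin D3 with test compound, 16 h, 37C. Endpoint is CellTiter-Glo luminescence in the same wells.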

[19] = molecular target: Nuclear receptor subfamily 1 group I member 3 (Homo sapiens) (UniProt Q14994); assay: qHTS assay to identify small molecule agonists of the constitutive androstane receptor (CAR) signaling pathway (AID 1224839); further: nearly all actives have a fitted effect of over 15% in size; further: potency means the concentration at half of the fitted maximal effect;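 on activation: HepG2 cells stably carrying human CAR and a CYP2B6 luciferase reporter; series mostly up to about 92 µM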
Sequence of Nuclear receptor subfamily 1 group I member 3 (Homo sapiens) (Q14994 whole entry, looked up): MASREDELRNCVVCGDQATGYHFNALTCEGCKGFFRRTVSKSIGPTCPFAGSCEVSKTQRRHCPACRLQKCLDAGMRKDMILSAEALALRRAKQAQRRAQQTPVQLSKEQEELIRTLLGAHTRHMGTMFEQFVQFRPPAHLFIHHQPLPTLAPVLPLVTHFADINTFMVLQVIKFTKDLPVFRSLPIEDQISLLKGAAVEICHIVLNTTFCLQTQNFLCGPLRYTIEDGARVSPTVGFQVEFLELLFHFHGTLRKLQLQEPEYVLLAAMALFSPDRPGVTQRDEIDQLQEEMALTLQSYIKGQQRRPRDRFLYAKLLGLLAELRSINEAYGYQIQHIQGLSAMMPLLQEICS
Summary of the method: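 Double-stable HepG2 cells (hCAR, CYP2B6-2.2kb) seeded 4 h before compound addition. Exposure 24 h with 0.75 uM PK11195 final. Luciferase detected by ONE-Glo.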

Row | SMILES | outcome [1] | Potency [2] | outcome [3] | outcome [4] | outcome [5] | outcome [6] | Potency [7] | Potency [8] | Potency [9] | outcome [10] | outcome [11] | Potency [12] | outcome [13] | Potency [14] | outcome [15] | outcome [16] | outcome [17] | outcome [18] | Potency [19]
1 | COc1ccc(Cl)cc1C | inactive | inactive | inactive | inactive | inactive | inactive | inactive | inactive | inactive | inactive | inactive | inactive | inactive | inactive | inactive | inactive | inactive |  | 
2 | CC(C)(C)C(=O)NCCCC(=O)O | inactive | inactive | inactive | inactive | inactive | inactive | inactive | inactive | inactive | inactive | inactive | inactive | inactive | inactive | inactive | inactive | inactive | inactive | inactive
3 | CC/C=C\CCCCCCCCCCOC(C)=O | inactive | inactive | inactive | inactive | inactive | inactive | inactive | inactive | inactive | inactive | inactive | inactive | inactive | inactive | inactive | inactive | inactive |  | inactive
4 | CCCCC(O)/C=C(C)/C=C/C=C/C(=O)N1CCCC1=O (stereo unspecified) | inactive | inactive | inactive | inactive | inactive | inactive | inactive | inactive | inactive | inactive | inactive | inactive | inactive | inactive | inactive | inactive | inactive | inactive | inactive
5 | CCOC(=O)c1ccc(N(C)C)cc1 | inactive | inactive | inactive | inactive | inactive | inactive | inactive | inactive | inactive | inactive | inactive | 15.4 µM (active) | inactive | 35.6 µM (active) | inactive | inactive | inactive | inactive | 30.6 µM (active)
6 | NC(=O)CC[C@@H](N)C(=O)O | inactive | inactive | inactive | inactive | inactive | inactive | inactive | inactive | inactive | inactive | inactive | inactive | inactive | inactive | inactive | inactive | inactive | inactive | inactive
7 | CCCCCCCCCCCCCC(=O)OCC | inactive | inactive | inactive | inactive | inactive | inactive | inactive | inactive | inactive | inactive | inactive | inactive | inactive | inactive | inactive | inactive | inactive |  | inactive
8 | O=C(O)COc1ccc2ccccc2c1 | inactive | inactive | inactive | inactive | inactive | inactive | inactive | inactive | inactive | inactive | inactive | inactive | inactive | 39.9 µM (active) | inactive | inactive | inactive | inactive | inactive
9 | CC(C)OCCO | inactive | inactive | inactive | inactive | inactive | inactive | inactive | inactive | inactive | inactive | inactive | inactive | inactive | inactive | inactive | inactive | inactive | inactive | inactive
10 | CCN1CCN(C(=O)N[C@@H](C(=O)N[C@@H]2C(=O)N3C(C(=O)O)=C(CSc4nnnn4C)CS[C@H]23)c2ccc(O)cc2)C(=O)C1=O | inactive | inactive | inactive | inactive | inactive | inactive | inactive | inactive | inactive | inactive | inactive | inactive | inactive | inactive | inactive | inactive | inactive |  | 
11 | CC(C)C(=O)Nc1cccc(C2CN3CCSC3=N2)c1 (stereo unspecified) | inactive | inactive | inactive | inactive | inactive | inactive | inactive | inactive | inactive | inactive | inactive | inactive | inactive | inactive | inactive | inactive | inactive |  | 
12 | c1coc(Cn2cccc2)c1 | inactive | inactive | inactive | inactive | inactive | inactive | inactive | inactive | inactive | inactive | inactive | inactive | inactive | inactive | inactive | inactive | inactive | inactive | inactive
13 | CCCCCCCC(=O)N(C)C | inactive | inactive | inactive | inactive | inactive | inactive | inactive | inactive | inactive | inactive | inactive | inactive | inactive | inactive | inactive | inactive | inactive | inactive | inactive
14 | C=CC(=O)OCCOCCOCC | inactive | inactive | inactive | inactive | inactive | inactive | inactive | inactive | inactive | inactive | inactive | inactive | inactive | inactive | inactive | inactive | inactive |  | 
